Reference: the supplement of paper PMC3545927
Some of the results follow. The hit rate among all sequences tested is not known here.

Molecular target: furin, P09958
Assay: furin cleavage Z-score vs untreated control; higher = more cleavage, active = 3.5 or more, inactive = 1 or less, 8 variable residues between constant flanks
How it was run: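 Reactions of 0.01 ml ran for 7.5, 15 or 30 min in 50 mM HEPES pH 7.5 with CaCl2 and NaCl, at 1:10 enzyme:substrate. In them, purified furin acted on bead-held 8-mer peptides fused to a cDNA oligonucleotide. The cleavage Z-score was obtained by lowess-adjusting log sequencing counts of released DNA against furin-free reactions and scaling by median absolute deviation.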

Sequence of furin, P09958 (P09958 whole entry): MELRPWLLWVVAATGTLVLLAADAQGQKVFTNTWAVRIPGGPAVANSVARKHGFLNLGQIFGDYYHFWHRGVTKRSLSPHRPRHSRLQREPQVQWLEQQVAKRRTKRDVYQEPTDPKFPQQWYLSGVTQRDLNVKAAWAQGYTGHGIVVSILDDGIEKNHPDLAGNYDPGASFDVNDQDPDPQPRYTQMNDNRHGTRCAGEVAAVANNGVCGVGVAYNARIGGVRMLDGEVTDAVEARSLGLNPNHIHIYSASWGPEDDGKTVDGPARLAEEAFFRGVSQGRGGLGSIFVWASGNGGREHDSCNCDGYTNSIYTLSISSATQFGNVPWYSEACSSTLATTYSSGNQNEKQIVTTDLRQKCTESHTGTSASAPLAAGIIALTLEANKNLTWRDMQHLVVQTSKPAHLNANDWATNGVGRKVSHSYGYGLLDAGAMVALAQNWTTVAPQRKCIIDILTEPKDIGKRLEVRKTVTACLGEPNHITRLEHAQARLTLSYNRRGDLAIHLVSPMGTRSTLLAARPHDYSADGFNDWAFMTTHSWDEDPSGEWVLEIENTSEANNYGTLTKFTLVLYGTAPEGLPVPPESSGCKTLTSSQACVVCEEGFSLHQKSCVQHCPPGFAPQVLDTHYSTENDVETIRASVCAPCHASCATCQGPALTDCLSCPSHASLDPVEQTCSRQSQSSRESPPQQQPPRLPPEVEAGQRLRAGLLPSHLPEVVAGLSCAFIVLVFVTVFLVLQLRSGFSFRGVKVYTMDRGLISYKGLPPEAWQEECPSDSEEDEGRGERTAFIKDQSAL

Sequence | furin cleavage Z-score (7.5 min) | furin cleavage Z-score (15 min) | furin cleavage Z-score (30 min)
CAENTTPCSGAGNASASA [HC1981] | -1.67 (inactive) | 0.267 (inactive) | -0.382 (inactive)
CASAPSLKATAGNASASA [HC1264] | -1.75 (inactive) | -0.175 (inactive) | -1.74 (inactive)
CAMEECSQQLAGNASASA [HC1762] | 1.29 | 0.207 (inactive) | 0.503 (inactive)
CAMEECSQHKAGNASASA [HC1774] | -0.682 (inactive) | 0.0797 (inactive) | -0.301 (inactive)
CAVCPRMKRKAGNASASA [FS-385] | 6.36 (active) | 7.19 (active) | 7.64 (active)
CAMAARMKRKAGNASASA [FS-1467] | 8.01 (active) | 8.75 (active) | 8.6 (active)
CAGARRAKRKAGNASASA [FS-1326] | 5.27 (active) | 5.92 (active) | 5.79 (active)
CAEVVSSTWVAGNASASA [HC135] | 0.7 (inactive) | -1.48 (inactive) | 0.771 (inactive)
CAVFTGLTHIAGNASASA [HC941] | -1.4 (inactive) | 0.134 (inactive) | -1.78 (inactive)
CAQMVIIKLGAGNASASA [HC628] | 1.18 | -0.535 (inactive) | 0.271 (inactive)
CAILQRLKRIAGNASASA [FS-1346] | 3.62 (active) | 3.86 (active) | 6.79 (active)
CAIFKRKKRIAGNASASA [FS-1212] | 3.24 | 3.6 (active) | 5.56 (active)
CAKKRRATRFAGNASASA [FS-450] | 1.73 | 3.42 | 4.38 (active)
CAQNERSYRIAGNASASA [FS-183] | -0.223 (inactive) | 1.02 | 0.628 (inactive)
CANPQRFDRIAGNASASA [FS-1039] | -0.635 (inactive) | -0.196 (inactive) | 0.174 (inactive)
CAKTNRKTRFAGNASASA [FS-345] | 1.94 | 3.24 | 4.81 (active)
CAFLEVVTSTAGNASASA [HC2267] | -1.17 (inactive) | -0.113 (inactive) | -1.92 (inactive)
CARAFTEAMTAGNASASA [HC1539] | 0.545 (inactive) | -0.418 (inactive) | 0.0305 (inactive)
CAVAYYRGLDAGNASASA [HC868] | 0.403 (inactive) | 1.75 | -1.15 (inactive)
CAAHWGVLAGAGNASASA [HC336] | -1.27 (inactive) | -1.2 (inactive) | -0.699 (inactive)
CAIYCRKKRIAGNASASA [FS-806] | 2.51 | 0.629 (inactive) | 4.48 (active)
CAIQSRRKKIAGNASASA [FS-443] | 0.424 (inactive) | -0.328 (inactive) | 0.24 (inactive)

Sequence | furin cleavage Z-score (7.5 min) | furin cleavage Z-score (15 min) | furin cleavage Z-score (30 min)
CAEWLRKKRIAGNASASA [FS-418] | 0.96 (inactive) | 1.09 | 1.3
CASLHLKKRIAGNASASA [FS-625] | -0.694 (inactive) | -1.61 (inactive) | 0.811 (inactive)
CAKKRRKKRIAGNASASA [FS-936] | 3.69 (active) | 6.37 (active) | 7.05 (active)
CAYREVPCHRAGNASASA [HC2429] | 1.27 | -0.258 (inactive) | -1.27 (inactive)
CACNDSLNTGAGNASASA [HC375] | -1.58 (inactive) | 0.314 (inactive) | -2.54 (inactive)
CAVVCCSMAYAGNASASA [HC2063] | 0.877 (inactive) | 1.72 | 0.58 (inactive)
CADRSRGKRFAGNASASA [FS-410] | 7.7 (active) | 10.3 (active) | 8.8 (active)
CAKKIRGKRFAGNASASA [FS-672] | 6.75 (active) | 8.84 (active) | 7.44 (active)
CATTPSSGSWAGNASASA [HC55] | -0.371 (inactive) | -0.739 (inactive) | -0.54 (inactive)
CAVVCCSMSYAGNASASA [HC94] | 0.423 (inactive) | 0.141 (inactive) | 0.568 (inactive)
CADEVDGVDEAGNASASA [CS2] | -0.934 (inactive) | -0.925 (inactive) | -0.54 (inactive)
CAPCTPLPAPAGNASASA [HC1195] | -0.0603 (inactive) | -1.7 (inactive) | -1.53 (inactive)
CALELRRVRSAGNASASA [FS-605] | 0.493 (inactive) | 1.94 | 2.52
CADRSRRVRSAGNASASA [FS-1190] | 12.9 (active) | 12.1 (active) | 9.2 (active)
CAHLKRRVRSAGNASASA [FS-793] | 11.8 (active) | 10.6 (active) | 9.61 (active)
CAHLKRDTEDAGNASASA [FS-2863] | -0.885 (inactive) | 0.879 (inactive) | -0.411 (inactive)
CASAGRHVRSAGNASASA [FS-1408] | 8 (active) | 10.8 (active) | 7.16 (active)
CAFSSRDERSAGNASASA [FS-588] | -0.242 (inactive) | -1.07 (inactive) | -1.76 (inactive)
CAPLRRFWRSAGNASASA [FS-1602] | -0.433 (inactive) | -0.244 (inactive) | 0.194 (inactive)
CAPKSRIVRSAGNASASA [FS-369] | 14.9 (active) | 13.8 (active) | 11.4 (active)
CASAGHTVSGAGNASASA [HC356] | -0.221 (inactive) | -0.0745 (inactive) | 0.22 (inactive)
